The supplement of paper PMC10849652
Of roughly 7,900 targets only a part is listed; those with a hit were picked by preference. About 0.6% of all pairs of compound and target were hits.

These targets were tested with Cc1cc(Nc2cc(CN3CCOCC3)c3nc(C)c(Cc4ccc(Cl)cc4F)n3n2)n[nH]1 [gandotinib] (assay: log2 fold change, soluble protein after heating vs DMSO (PISA); higher = thermal stabilisation; K562 cells, 10 uM, 30 min; active = over 0.2 and 3.5 SD of the protein, either way, in both replicates (recomputed)).
In short: (§1)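 K562 cells (2×10^6 cells/mL) were treated with 10 μM compound for 30 min, and aliquots were heated for 3 min over 48°C-58°C. Pooled aliquots were extracted in PBS with 0.5% NP-40 at 4°C, and the supernatant after 21,000xg for 90 min was measured by TMTpro 16plex LC-MS/MS with channel sums equalised. Reported thermal stability, relative to control samples and from duplicates, is a log2 fold change.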

UniProt P35227, sequence (P35227 whole entry, looked up): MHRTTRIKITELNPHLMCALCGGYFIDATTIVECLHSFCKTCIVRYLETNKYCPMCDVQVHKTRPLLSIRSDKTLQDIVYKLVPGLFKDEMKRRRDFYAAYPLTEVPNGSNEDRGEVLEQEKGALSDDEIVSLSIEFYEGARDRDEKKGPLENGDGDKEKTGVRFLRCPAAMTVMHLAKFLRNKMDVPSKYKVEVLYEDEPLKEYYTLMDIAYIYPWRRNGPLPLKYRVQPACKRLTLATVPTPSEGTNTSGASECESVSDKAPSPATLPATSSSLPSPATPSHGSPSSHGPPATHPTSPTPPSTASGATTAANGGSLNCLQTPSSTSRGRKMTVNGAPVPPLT
UniProt P0CG38, sequence (P0CG38 whole entry, looked up): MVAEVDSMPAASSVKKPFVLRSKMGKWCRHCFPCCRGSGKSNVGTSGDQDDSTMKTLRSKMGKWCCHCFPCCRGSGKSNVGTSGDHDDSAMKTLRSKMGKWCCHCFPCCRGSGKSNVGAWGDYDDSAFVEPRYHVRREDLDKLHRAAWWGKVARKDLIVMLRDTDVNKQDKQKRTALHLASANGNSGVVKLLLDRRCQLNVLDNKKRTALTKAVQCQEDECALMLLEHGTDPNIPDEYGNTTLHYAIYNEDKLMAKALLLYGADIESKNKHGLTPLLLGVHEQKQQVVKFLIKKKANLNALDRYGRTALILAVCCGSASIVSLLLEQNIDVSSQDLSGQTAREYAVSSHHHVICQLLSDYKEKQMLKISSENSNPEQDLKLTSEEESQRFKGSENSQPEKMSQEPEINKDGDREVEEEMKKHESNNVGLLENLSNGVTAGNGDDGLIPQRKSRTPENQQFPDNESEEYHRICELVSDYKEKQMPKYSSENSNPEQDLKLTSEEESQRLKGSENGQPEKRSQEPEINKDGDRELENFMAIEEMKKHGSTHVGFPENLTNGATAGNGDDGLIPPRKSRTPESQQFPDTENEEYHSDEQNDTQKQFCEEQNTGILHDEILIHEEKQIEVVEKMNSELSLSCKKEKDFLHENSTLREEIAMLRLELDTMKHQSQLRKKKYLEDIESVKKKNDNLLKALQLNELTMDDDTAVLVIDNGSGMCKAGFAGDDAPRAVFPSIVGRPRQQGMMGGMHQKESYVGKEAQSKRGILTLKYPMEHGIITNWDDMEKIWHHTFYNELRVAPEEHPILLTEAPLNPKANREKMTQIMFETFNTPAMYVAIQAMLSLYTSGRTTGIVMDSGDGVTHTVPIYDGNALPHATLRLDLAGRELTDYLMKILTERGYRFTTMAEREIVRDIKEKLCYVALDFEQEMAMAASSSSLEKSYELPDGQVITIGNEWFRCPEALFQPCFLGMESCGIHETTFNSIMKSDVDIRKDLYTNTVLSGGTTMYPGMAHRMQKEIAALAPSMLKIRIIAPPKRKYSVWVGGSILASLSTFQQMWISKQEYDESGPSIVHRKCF
UniProt O75400, sequence (O75400 whole entry, looked up): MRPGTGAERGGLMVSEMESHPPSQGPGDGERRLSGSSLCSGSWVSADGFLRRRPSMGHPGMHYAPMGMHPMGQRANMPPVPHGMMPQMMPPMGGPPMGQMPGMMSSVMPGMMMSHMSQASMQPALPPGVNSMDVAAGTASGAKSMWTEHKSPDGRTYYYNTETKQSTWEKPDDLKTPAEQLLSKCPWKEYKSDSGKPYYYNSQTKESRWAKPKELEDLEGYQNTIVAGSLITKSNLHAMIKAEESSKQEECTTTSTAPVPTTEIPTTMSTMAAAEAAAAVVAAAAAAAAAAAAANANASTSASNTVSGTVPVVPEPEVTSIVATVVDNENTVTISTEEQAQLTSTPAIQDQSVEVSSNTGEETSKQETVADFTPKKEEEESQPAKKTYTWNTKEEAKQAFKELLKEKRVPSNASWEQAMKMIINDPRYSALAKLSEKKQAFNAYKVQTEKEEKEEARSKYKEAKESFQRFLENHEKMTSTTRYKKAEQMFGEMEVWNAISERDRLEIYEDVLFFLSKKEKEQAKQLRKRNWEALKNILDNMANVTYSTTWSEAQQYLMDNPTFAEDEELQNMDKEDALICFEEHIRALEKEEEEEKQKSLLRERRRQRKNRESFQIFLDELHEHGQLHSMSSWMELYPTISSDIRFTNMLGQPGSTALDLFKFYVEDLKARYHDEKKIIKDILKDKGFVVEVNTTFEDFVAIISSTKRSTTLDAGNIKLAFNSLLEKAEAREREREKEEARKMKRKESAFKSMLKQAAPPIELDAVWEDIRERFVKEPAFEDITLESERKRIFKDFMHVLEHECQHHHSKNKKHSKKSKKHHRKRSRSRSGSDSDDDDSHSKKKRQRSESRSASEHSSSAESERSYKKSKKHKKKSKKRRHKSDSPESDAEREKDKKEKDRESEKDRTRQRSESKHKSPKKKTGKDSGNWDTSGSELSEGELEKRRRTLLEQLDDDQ
UniProt Q8NCC3, sequence (Q8NCC3 whole entry, looked up): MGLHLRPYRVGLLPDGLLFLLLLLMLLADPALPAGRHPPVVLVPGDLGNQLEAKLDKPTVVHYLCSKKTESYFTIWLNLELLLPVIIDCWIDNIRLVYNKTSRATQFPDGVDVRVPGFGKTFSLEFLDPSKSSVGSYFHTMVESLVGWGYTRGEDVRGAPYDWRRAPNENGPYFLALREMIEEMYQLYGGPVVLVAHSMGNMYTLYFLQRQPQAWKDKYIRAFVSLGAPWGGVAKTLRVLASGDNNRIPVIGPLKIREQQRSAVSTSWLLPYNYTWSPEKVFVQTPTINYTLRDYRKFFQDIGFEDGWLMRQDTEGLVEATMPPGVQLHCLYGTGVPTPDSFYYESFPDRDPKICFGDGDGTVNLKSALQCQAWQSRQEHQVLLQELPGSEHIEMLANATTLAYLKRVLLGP
UniProt Q13200, sequence (Q13200 whole entry, looked up): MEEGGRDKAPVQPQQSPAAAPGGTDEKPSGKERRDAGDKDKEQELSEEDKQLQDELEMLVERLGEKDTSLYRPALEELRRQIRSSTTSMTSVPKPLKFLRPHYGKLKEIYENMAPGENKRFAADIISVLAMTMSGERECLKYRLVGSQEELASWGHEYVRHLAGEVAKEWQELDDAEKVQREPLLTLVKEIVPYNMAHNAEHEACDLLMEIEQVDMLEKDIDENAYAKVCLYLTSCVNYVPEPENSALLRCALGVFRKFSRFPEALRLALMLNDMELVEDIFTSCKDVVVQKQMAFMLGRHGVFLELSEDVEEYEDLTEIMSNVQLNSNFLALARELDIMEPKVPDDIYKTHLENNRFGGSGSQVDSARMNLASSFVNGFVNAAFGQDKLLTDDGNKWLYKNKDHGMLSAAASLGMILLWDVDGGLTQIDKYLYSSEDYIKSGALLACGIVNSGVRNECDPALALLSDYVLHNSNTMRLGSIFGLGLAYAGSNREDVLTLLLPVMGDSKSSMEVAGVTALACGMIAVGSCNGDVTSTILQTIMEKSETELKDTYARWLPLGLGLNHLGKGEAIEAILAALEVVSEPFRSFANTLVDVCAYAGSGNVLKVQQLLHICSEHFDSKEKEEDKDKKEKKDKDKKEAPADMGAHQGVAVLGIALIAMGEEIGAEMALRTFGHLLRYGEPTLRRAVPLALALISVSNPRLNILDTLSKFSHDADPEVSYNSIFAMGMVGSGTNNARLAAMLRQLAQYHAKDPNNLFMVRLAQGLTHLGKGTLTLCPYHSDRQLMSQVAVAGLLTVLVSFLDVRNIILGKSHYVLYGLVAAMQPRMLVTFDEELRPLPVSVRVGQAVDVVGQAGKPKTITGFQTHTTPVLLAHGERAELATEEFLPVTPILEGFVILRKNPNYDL
UniProt Q5VTL8, sequence (Q5VTL8 whole entry, looked up): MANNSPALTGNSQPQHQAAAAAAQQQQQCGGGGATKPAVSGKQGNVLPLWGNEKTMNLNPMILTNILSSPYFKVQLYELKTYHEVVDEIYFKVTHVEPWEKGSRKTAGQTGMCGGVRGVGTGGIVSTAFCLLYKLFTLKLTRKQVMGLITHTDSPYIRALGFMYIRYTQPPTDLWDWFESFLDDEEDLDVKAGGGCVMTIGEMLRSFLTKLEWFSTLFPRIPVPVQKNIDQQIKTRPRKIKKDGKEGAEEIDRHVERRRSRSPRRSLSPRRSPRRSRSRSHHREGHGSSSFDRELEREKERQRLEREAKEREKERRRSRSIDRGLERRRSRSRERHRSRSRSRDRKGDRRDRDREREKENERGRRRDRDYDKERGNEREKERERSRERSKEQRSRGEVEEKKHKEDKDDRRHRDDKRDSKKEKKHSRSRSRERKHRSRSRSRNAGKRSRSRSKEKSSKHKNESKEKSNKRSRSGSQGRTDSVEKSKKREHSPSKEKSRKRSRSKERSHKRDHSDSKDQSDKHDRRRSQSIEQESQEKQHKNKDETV
UniProt Q9Y3C6, sequence (Q9Y3C6 whole entry, looked up): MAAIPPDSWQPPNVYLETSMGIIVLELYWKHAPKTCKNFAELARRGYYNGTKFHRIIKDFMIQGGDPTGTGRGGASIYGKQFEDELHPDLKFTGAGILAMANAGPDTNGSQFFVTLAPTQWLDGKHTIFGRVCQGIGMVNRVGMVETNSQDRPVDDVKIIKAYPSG
UniProt Q13362, sequence (Q13362 whole entry, looked up): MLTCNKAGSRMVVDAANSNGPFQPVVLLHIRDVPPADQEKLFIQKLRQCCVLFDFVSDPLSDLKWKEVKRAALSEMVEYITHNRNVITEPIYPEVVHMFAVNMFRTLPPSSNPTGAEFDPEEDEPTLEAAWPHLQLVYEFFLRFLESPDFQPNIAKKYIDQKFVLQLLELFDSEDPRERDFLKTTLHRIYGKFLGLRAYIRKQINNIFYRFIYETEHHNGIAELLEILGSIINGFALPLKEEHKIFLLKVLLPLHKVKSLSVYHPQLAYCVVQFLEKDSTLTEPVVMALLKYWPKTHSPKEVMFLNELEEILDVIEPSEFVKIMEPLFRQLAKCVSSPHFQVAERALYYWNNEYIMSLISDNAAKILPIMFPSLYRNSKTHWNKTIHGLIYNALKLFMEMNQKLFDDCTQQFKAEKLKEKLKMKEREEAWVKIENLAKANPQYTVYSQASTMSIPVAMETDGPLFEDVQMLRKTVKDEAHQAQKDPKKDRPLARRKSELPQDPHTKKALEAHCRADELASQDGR

log2 fold change, active:
POLR2B (UniProt P30876) 0.26

log2 fold change, inactive:
PPP6R1 (UniProt Q9UPN7) -0.078
PLIN2 (UniProt Q99541) -0.31
PELP1 (UniProt Q8IZL8) -0.282
PCGF2 (UniProt P35227) 0.121
PTPN23 (UniProt Q9H3S7) -0.072
PBK (UniProt Q96KB5) -0.136
POTEI (UniProt P0CG38) -0.019
PDE4DIP isoform 4 (UniProt Q5VU43) 0.106
PSMD2 (UniProt Q13200) 0.015
PPT2 isoform 3 (UniProt Q9UMR5) 0.001
PLA2G15 (UniProt Q8NCC3) -0.036
PRPF38B (UniProt Q5VTL8) 0.001
PELO (UniProt Q9BRX2) -0.096
PIGT (UniProt Q969N2) -0.029
PRKCQ (UniProt Q04759) -0.165
PDCD6IP (UniProt Q8WUM4) -0.117
PRIM2 (UniProt P49643) 0.07
PIP4P2 (UniProt Q8N4L2) 0.017
PTMA (UniProt P06454) 0.059
POLD3 (UniProt Q15054) -0.049
PCTP (UniProt Q9UKL6) 0.029
PSMC3 (UniProt P17980) 0.027
POLR3K (UniProt Q9Y2Y1) 0.066
PPP2R5C isoform 4 (UniProt Q13362) -0.011
PCYT1A (UniProt P49585) -0.148
PEF1 (UniProt Q9UBV8) -0.019
PITRM1 isoform 2 (UniProt Q5JRX3) 0.038
PURA (UniProt Q00577) 0.334
PPIL1 (UniProt Q9Y3C6) 0.045
PIKFYVE (UniProt Q9Y2I7) -0.062
PNPLA8 (UniProt Q9NP80) 0.031
PNPLA2 (UniProt Q96AD5) -0.303
PGGT1B (UniProt P53609) -0.011
PI4K2A (UniProt Q9BTU6) -0.004
PRPF40A (UniProt O75400) -0.04
POLD1 (UniProt P28340) 0.036

The targets below were run with Cc1cc(Nc2cc(N3CCN(C)CC3)nc(Sc3ccc(NC(=O)C4CC4)cc3)n2)n[nH]1 [tozasertib] in the same assay as above.
In short: as §1

log2 fold change, inactive:
PPP6R1 (UniProt Q9UPN7) 0.084
PLIN2 (UniProt Q99541) -0.086
PELP1 (UniProt Q8IZL8) -0.012
PCGF2 (UniProt P35227) 0.015
PTPN23 (UniProt Q9H3S7) 0.148
PBK (UniProt Q96KB5) 0.109
POTEI (UniProt P0CG38) 0.032
PDE4DIP isoform 4 (UniProt Q5VU43) -0.011
PSMD2 (UniProt Q13200) 0.023
PPT2 isoform 3 (UniProt Q9UMR5) -0.04
PLA2G15 (UniProt Q8NCC3) -0.075
PRPF38B (UniProt Q5VTL8) -0.022
PELO (UniProt Q9BRX2) 0.001
PIGT (UniProt Q969N2) 0.029
PRKCQ (UniProt Q04759) -0.033
PDCD6IP (UniProt Q8WUM4) 0.085
PRIM2 (UniProt P49643) 0.059
POLR2B (UniProt P30876) -0.014
PIP4P2 (UniProt Q8N4L2) -0.041
PTMA (UniProt P06454) 0.154
POLD3 (UniProt Q15054) 0.048
PCTP (UniProt Q9UKL6) -0.042
PSMC3 (UniProt P17980) 0.024
POLR3K (UniProt Q9Y2Y1) -0.011
PPP2R5C isoform 4 (UniProt Q13362) -0.055
PCYT1A (UniProt P49585) 0.072
PEF1 (UniProt Q9UBV8) 0.06
PITRM1 isoform 2 (UniProt Q5JRX3) -0.029
PURA (UniProt Q00577) 0.069
PPIL1 (UniProt Q9Y3C6) -0.01
PIKFYVE (UniProt Q9Y2I7) -0.005
PNPLA8 (UniProt Q9NP80) -0.011
PNPLA2 (UniProt Q96AD5) -0.06
PGGT1B (UniProt P53609) 0.006
PI4K2A (UniProt Q9BTU6) -0.009
PRPF40A (UniProt O75400) 0.061
POLD1 (UniProt P28340) 0.016
